Only some compounds are listed: those with a hit (about 4% of all), similar ones and a draw of the others.
Mtb bLac sens – beta-lactam sensitization of Mtb H37Rv; hit rate 0.27% among 330,000; M. tuberculosis H37Rv growth with meropenem, percent inhibition; inhibition, % at 25 µM; AID 434955;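 note: growth measured after seven days incubation then overnight dye step; 0% = bacteria only wells and 100% = bacteria with antibiotic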
MazEF act – activators of E. coli MazEF toxin-antitoxin RNase; activation, % at 20 µM; hit rate 0.32% among 350,000; P0AE70; FAM/BHQ RNA-DNA oligo cleavage fluorescence, 5 h; in the data active = activation above about 50%
Target sequence (P0AE70 whole entry, looked up): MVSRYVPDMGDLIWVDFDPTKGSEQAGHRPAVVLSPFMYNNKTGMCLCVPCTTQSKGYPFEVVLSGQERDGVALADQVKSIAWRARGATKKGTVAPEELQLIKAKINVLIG
GDH-TPI counter-1 – counter-screen for M. tuberculosis FBA inhibitors: GDH-TPI coupled enzymes; GDH-TPI coupled enzyme counterscreen, NADH absorbance; inhibition, % at 4.8 µM; hit rate 1.2% among 360,000; AID 588335; in the data active = inhibition above about 30%;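 note: 0% = DMSO wells and 100% = wells lacking the enzyme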
CCHFV vOTU inh – CCHFV vOTU protease inhibition | hit rate 0.55% among 370,000 | inhibition, % at 11.5 µM | Pep-AMC fluorescence; in the data active = inhibition above about 30%; note: 0% = vehicle wells with enzyme and 100% = no enzyme wells
FBA Mtb inh – Mtb fructose-bisphosphate aldolase inhibition; purified M. tuberculosis FBA, fluorescence read-out; hit rate 2.3% among 360,000; inhibition, % at 1 µM; P9WQA3; in the data active = inhibition above about 27%;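 note: 0% = vehicle and 100% = reference inhibitor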
Target sequence (P9WQA3 whole entry, looked up): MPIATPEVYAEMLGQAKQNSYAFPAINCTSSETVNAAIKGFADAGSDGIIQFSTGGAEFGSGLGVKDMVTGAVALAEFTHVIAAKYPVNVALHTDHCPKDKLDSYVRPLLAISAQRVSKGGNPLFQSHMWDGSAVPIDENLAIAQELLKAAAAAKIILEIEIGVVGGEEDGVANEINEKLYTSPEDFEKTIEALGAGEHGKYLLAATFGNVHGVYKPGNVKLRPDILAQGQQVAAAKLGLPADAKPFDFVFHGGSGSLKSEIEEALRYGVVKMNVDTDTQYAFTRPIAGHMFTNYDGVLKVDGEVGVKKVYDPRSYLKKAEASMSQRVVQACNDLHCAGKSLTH
Mtb FBA inh conf – confirmation of M. tuberculosis fructose-bisphosphate aldolase inhibitors; shares compounds with FBA Mtb inh; purified M. tuberculosis FBA, fluorescence read-out; inhibition, % at 1 µM; hit rate 78% among 5,600; in the data active = inhibition above about 27%;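 note: 0% = vehicle wells and 100% = reference inhibitor wells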
GDH-TPI counter-2 – GDH-TPI inhibition counter-screen for FBA inhibitors; GDH-TPI coupled enzyme counterscreen, fluorescence; inhibition, % at 1 µM; shares compounds with FBA Mtb inh; hit rate 81% among 5,600; in the data active = inhibition above about 10%
GDH-TPI dose – counter-screen for M. tuberculosis FBA inhibitors: GDH-TPI dose response. shares compounds with FBA Mtb inh. GDH-TPI coupled enzyme assay, fluorescence, artifact counterscreen. IC50, µM. hit rate 79% among 170
Active calls of the source: *. Unless noted, the rule behind the calls is not given here.

Results for CCCCC[C@@H]1C=C(C(=O)O)[C@H](c2ccc(F)cc2)N1S(=O)(=O)c1ccc(C)cc1 ?
Mtb bLac sens: -9; MazEF act: 2; GDH-TPI counter-1: 10; CCHFV vOTU inh: 18; FBA Mtb inh: 0

What do the screens show for `Cc1cc(NS(=O)(=O)c2ccc(NC(=O)CSc3nnc(-c4ccncc4)n3Cc3ccco3)cc2)nc(C)n1`?
CCHFV vOTU inh: 3

Results for COc1ccc(-n2cc(CNC3CCN(C)CC3)c(-c3cccc(F)c3)n2)cc1 ?
Mtb bLac sens: 9; MazEF act: 10; GDH-TPI counter-1: 13; CCHFV vOTU inh: 7; FBA Mtb inh: 64*; Mtb FBA inh conf: 189*; GDH-TPI counter-2: 162*

How did COc1ccc2oc(C(=O)OCC(=O)NC3CC3)c(C)c2c1 do in these assays?
Mtb bLac sens: inconclusive; MazEF act: 2; GDH-TPI counter-1: 4; CCHFV vOTU inh: -15; FBA Mtb inh: 44*; Mtb FBA inh conf: active; GDH-TPI counter-2: active

Results for COc1nc(NCCc2ccc(OC)c(OC)c2)nc(OC)n1 ?
Mtb bLac sens: -2; MazEF act: 6; GDH-TPI counter-1: 9; CCHFV vOTU inh: 5; FBA Mtb inh: 0

What do the screens show for `COc1ccccc1CCn1cnc2c3cc(C)ccc3n(C)c2c1=O`?
Mtb bLac sens: inconclusive; MazEF act: 2; GDH-TPI counter-1: -7; CCHFV vOTU inh: -21; FBA Mtb inh: 46*; Mtb FBA inh conf: active; GDH-TPI counter-2: active

Results for Cc1cccc(C2=NN(c3ccccc3)[C@@H](C(=O)N3CCOC3=O)[C@@H]2c2ccccc2)c1 ?
MazEF act: -14; GDH-TPI counter-1: 11; CCHFV vOTU inh: 8; FBA Mtb inh: 9

What do the screens show for `O=c1c2ccccc2nc2n1CCN2Cc1ccc(Cl)cc1`?
Mtb bLac sens: 6; MazEF act: -4; GDH-TPI counter-1: 10; FBA Mtb inh: 34*; Mtb FBA inh conf: 192*; GDH-TPI counter-2: 170*

What do the screens show for `C#CCOc1ccc(C2C3=C(CC(C)(C)CC3=O)N(CC(=O)O)C3=C2C(=O)CC(C)(C)C3)cc1OC`?
Mtb bLac sens: -2; MazEF act: 10; GDH-TPI counter-1: 6; CCHFV vOTU inh: -16; FBA Mtb inh: 2

What do the screens show for `CCN(C(=O)c1cccc2c1-c1ccccc1C2=O)c1ccccc1`?
CCHFV vOTU inh: 2

What do the screens show for `COCCNC(=O)c1oc2ccc3c(c2c1C)C(O)CC(C)(C)O3` (stereo not given)?
Mtb bLac sens: -3; MazEF act: 4; GDH-TPI counter-1: 11; CCHFV vOTU inh: -13; FBA Mtb inh: 38*; Mtb FBA inh conf: 52*; GDH-TPI counter-2: 42*

What do the screens show for `C=C(C)c1cccc(C(C)(C)NC(=O)N2CCN(CC)CC2)c1`?
Mtb bLac sens: -6; MazEF act: -8; GDH-TPI counter-1: -9; CCHFV vOTU inh: 0; FBA Mtb inh: 2

Results for Cc1sc2ncnc(Sc3ccccc3C(=O)O)c2c1C ?
Mtb bLac sens: -8; MazEF act: 5; GDH-TPI counter-1: -1; CCHFV vOTU inh: 10; FBA Mtb inh: 1

How did COc1ccc(-n2c(N)c(C(=O)NCc3ccco3)c3nc4ccccc4nc32)cc1OC do in these assays?
Mtb bLac sens: -5; MazEF act: 1; GDH-TPI counter-1: 11; CCHFV vOTU inh: -8; FBA Mtb inh: 5

What do the screens show for `N#Cc1c(-c2ccncc2)c2c([nH]c1=S)CCCC2`?
Mtb bLac sens: 5; MazEF act: -4; GDH-TPI counter-1: -10; CCHFV vOTU inh: 5; FBA Mtb inh: 5

What do the screens show for `CC1(C)Cc2c(C#N)c(N3CCN(C(=O)c4ccco4)CC3)nc(Cc3ccccc3)c2CO1`?
Mtb bLac sens: 83; MazEF act: -12; GDH-TPI counter-1: 7; CCHFV vOTU inh: 3; FBA Mtb inh: 2

How did CCOC(=O)N1CCC(NC(=O)C2CCN(c3ccc(N4CCOCC4)nn3)CC2)CC1 do in these assays?
Mtb bLac sens: 7; MazEF act: 3; GDH-TPI counter-1: 13; FBA Mtb inh: 31*; Mtb FBA inh conf: 123*; GDH-TPI counter-2: 107*

What do the screens show for `COC(=O)C1=C(O)/C(=C\c2ccc(OCC(=O)Nc3ccccc3)cc2)N=C1C`?
Mtb bLac sens: inconclusive; MazEF act: 7; GDH-TPI counter-1: 3; CCHFV vOTU inh: 5; FBA Mtb inh: -1

How did N#CC1=C(C2CC2)CC(c2ccccc2)C(C#N)=C1N (stereo not given) do in these assays?
Mtb bLac sens: -8; MazEF act: 10; GDH-TPI counter-1: 8; CCHFV vOTU inh: -29; FBA Mtb inh: 33*; Mtb FBA inh conf: 13; GDH-TPI counter-2: -4; GDH-TPI dose: >10

What do the screens show for `Cc1cc(OC(C)C(=O)NCC(O)c2ccccc2)c2c3c(c(=O)oc2c1)CCC3` (stereo not given)?
Mtb bLac sens: 2; MazEF act: 10; GDH-TPI counter-1: 13; CCHFV vOTU inh: -39; FBA Mtb inh: 77*; Mtb FBA inh conf: 32*; GDH-TPI counter-2: 35*

What do the screens show for `Cc1ccc(NC(=O)CSC(C)C(=O)OCc2cc(=O)oc3cc(O)ccc23)cc1` (stereo not given)?
MazEF act: -3; GDH-TPI counter-1: 12; CCHFV vOTU inh: -59; FBA Mtb inh: 41*; Mtb FBA inh conf: active; GDH-TPI counter-2: active

Results for CCOC(=O)[C@@]12CCC3=C1N(CCC3)C(=O)[C@H](CC(=O)NCCCN1CCCC1=O)C2 ?
CCHFV vOTU inh: -4

What do the screens show for `N#Cc1cccc(OC[C@@H](O)CN2CCC(C(O)(c3ccccc3)c3ccccc3)CC2)c1`?
CCHFV vOTU inh: 8

Results for COc1ccc(-n2nc3ccc(N)cc3n2)cc1Cl ?
Mtb bLac sens: 8; MazEF act: 12; GDH-TPI counter-1: 24; CCHFV vOTU inh: -62; FBA Mtb inh: 64*; Mtb FBA inh conf: 50*; GDH-TPI counter-2: 44*

Results for O=C(N/N=C/c1ccc([N+](=O)[O-])o1)c1cc(-c2ccc(-c3ccccc3)cc2)nc2ccccc12 ?
Mtb bLac sens: 99; MazEF act: -27; GDH-TPI counter-1: 10; CCHFV vOTU inh: 7; FBA Mtb inh: 15

What do the screens show for `CCCCn1c(=O)[nH]c(=O)c2c(C(=O)OCC)cc(-c3cccs3)nc21`?
Mtb bLac sens: -1; MazEF act: 5; GDH-TPI counter-1: 5; CCHFV vOTU inh: -52; FBA Mtb inh: 69*; Mtb FBA inh conf: 12; GDH-TPI counter-2: 7; GDH-TPI dose: 1.3*

Results for Cc1cccn2c(=O)c3cc(C(N)=S)c(=N)n(CCCOC(C)C)c3nc12 ?
Mtb bLac sens: -4; MazEF act: 24; GDH-TPI counter-1: 16; CCHFV vOTU inh: -89; FBA Mtb inh: 63*; Mtb FBA inh conf: 6; GDH-TPI counter-2: 0

What do the screens show for `Cc1ccc(-c2nc3ncccn3c2NC(=O)Nc2ccc(F)cc2)cc1`?
CCHFV vOTU inh: -22

From PubChem
